Laboratory results published in PubChem BioAssay (Tox21).
“And” between values parts separate entries of the source, which are not always exact repeats. Equal values may be shown once. Records with an inconclusive call do not appear. Where a call stands in place of a potency, no number is given. A structure can be active in one record and inactive in another. The source made the active and inactive calls. Unless noted, the call rests on the fitted dose curve; in most records, active means well fitted curve in the direction sought with a large enough effect in the repeat runs; inconclusive means weak or mixed curves; inactive means no such curve, though single readings can be large; an effect the other way counts as inactive or inconclusive.

Molecular target: Androgen receptor (Homo sapiens) (UniProt P10275)
Test: qHTS assay to identify small molecule antagonists of the androgen receptor (AR) signaling pathway using the MDA cell line in the presence of 0.5 nM R1881 (AID 1259243); further: nearly all actives have a fitted effect of over 50% in size; further: potency means the concentration at half of the fitted maximal effect
Conditions: MDA-kb2 MMTV-luciferase, R1881 0.5 nM, 16 h; series mostly up to 92.4 µM
In short: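 Reporter cells cultured without CO2 receive test chemicals, then 0.5 nM R1881 final; after 16 hr at 37C, ONE-Glo is added and light output recorded.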

Sequence of Androgen receptor (Homo sapiens) (P10275 whole entry, looked up): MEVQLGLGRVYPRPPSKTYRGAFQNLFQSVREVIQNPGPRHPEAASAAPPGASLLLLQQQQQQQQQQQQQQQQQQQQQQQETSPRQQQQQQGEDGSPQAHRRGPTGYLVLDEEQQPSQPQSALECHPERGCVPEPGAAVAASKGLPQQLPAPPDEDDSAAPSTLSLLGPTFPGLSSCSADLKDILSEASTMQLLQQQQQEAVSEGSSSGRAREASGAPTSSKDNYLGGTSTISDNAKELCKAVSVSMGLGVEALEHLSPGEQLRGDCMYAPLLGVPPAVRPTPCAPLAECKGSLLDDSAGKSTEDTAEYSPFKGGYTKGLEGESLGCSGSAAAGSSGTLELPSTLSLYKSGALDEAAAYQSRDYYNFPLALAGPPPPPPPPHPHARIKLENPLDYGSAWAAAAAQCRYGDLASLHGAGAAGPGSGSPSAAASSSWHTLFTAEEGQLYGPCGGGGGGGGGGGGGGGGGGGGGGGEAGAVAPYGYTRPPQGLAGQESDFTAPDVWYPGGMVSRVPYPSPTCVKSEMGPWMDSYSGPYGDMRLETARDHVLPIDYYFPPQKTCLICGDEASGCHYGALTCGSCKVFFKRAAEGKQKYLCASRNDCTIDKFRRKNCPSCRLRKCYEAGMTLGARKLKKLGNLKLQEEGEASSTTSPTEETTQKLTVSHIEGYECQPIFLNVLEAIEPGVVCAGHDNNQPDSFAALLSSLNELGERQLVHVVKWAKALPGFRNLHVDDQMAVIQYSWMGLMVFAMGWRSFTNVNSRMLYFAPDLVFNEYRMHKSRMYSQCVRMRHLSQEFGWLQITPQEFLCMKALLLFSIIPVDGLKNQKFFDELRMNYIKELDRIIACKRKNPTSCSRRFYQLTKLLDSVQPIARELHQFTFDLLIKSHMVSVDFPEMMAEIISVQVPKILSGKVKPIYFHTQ

| Compound | Potency |
| --- | --- |
| COc1ccc2c(c1)c(CC(=O)O)c(C)n2C(=O)c1ccc(Cl)cc1 | inactive |
| CN(C)C(=O)Nc1ccc(Cl)c(Cl)c1 | 30.5 µM (active) and 27.3 µM (active) and 23.7 µM (active) |
| CCCCOC(=O)c1ccc(O)cc1 | inactive |
| CCOc1ccc(NC(C)=O)cc1 | inactive |
| CCCCC1(COC(=O)CCC(=O)O)C(=O)N(c2ccccc2)N(c2ccccc2)C1=O | inactive |
| CN(C)CCOC(c1ccccc1)c1ccccc1 | inactive |
| CCCCCCc1ccc(O)cc1O | 43.4 µM (active) and 48.6 µM (active) and 23.7 µM (active) |

Molecular target: Estrogen receptor (Homo sapiens) (UniProt P03372)
Test: qHTS assay to identify small molecule antagonists of the estrogen receptor alpha (ER-alpha) signaling pathway using the BG1 cell line in the presence of 0.1 nM 17-beta-estradiol (AID 1259244); further: nearly all actives have a fitted effect of over 50% in size; further: potency means the concentration at half of the fitted maximal effect
Conditions: VM7Luc4E2 (BG1) ERE-luciferase, antagonist mode, 0.1 nM E2, 22 h; series mostly up to 92.4 µM
In short: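 Estradiol at 0.1 nM (final) stimulates the endogenous ER-alpha of VM7Luc4E2 cells carrying an ERE-driven luciferase; compounds are co-incubated 22 h at 37C and luciferase output quantified by luminescence.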

Sequence of Estrogen receptor (Homo sapiens) (P03372 whole entry, looked up): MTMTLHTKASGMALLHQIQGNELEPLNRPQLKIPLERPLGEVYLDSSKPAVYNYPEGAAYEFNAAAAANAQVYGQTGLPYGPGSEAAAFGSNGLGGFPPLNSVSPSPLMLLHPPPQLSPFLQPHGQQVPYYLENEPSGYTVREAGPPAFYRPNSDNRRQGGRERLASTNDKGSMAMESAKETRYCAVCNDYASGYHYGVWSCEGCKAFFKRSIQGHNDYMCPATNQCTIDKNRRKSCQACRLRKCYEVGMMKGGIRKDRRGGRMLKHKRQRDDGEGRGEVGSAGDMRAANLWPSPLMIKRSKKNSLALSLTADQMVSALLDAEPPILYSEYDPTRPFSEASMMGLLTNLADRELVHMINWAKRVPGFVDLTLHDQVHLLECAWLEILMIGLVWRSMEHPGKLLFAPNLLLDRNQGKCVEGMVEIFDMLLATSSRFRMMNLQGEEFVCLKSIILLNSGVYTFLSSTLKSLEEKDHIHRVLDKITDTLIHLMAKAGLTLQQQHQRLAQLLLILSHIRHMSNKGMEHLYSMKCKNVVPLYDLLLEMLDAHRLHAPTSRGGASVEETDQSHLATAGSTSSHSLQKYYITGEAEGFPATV

| Compound | Potency |
| --- | --- |
| COc1ccc(C(Cl)=C(c2ccc(OC)cc2)c2ccc(OC)cc2)cc1 | 2.72 µM (active) and 7.7 µM (active) and 2.11 µM (active) |
| NS(=O)(=O)c1cc2c(cc1Cl)NCNS2(=O)=O | inactive |
| COc1ccc2c(c1)c(CC(=O)O)c(C)n2C(=O)c1ccc(Cl)cc1 | inactive |
| O=c1[nH]cnc2c1ncn2[C@H]1CC[C@@H](CO)O1 | inactive |
| Cc1ncc([N+](=O)[O-])n1CCO | inactive |
| CCc1nc(N)nc(N)c1-c1ccc(Cl)cc1 | 31.1 µM (active) and 48.6 µM (active) |
| CN(C)C(=O)Nc1ccc(Cl)c(Cl)c1 | inactive |
| CC12CCC(CC1)C(C)(C)O2 | inactive |
| CCOc1ccc(NC(C)=O)cc1 | inactive |
| CCCCC1(COC(=O)CCC(=O)O)C(=O)N(c2ccccc2)N(c2ccccc2)C1=O | inactive |
| CCCc1cc(=O)[nH]c(=S)[nH]1 | inactive |
| CCOC(N)=O | inactive |
| CCN(CC)C(=O)c1cccc(C)c1 | inactive |
| CCCCCCCC(=O)OCC(COC(=O)CCCCCCC)OC(=O)CCCCCCC | inactive |
| O=C1OC2(c3ccccc31)c1cc(Br)c(O)c(Br)c1Oc1c2cc(Br)c(O)c1Br | inactive |
| NC(=O)c1cccnc1 | inactive |
| CN1[C@@H]2CC(OC(=O)[C@H](CO)c3ccccc3)C[C@H]1[C@@H]1O[C@@H]12 (stereo partly drawn) | inactive |
| CN(C)CCOC(c1ccccc1)c1ccccc1 | inactive |
| CC(=O)CCC(=O)O | inactive |
| Cc1c(C(=O)O)c(O)cc2c1C(=O)c1c(O)c([C@@H]3O[C@H](CO)[C@@H](O)[C@H](O)[C@H]3O)c(O)c(O)c1C2=O | inactive |
| CN1CCc2cccc3c2[C@H]1Cc1ccc(O)c(O)c1-3 | 49.1 µM (active) and 11.9 µM (active) |
| CCCCCCCCCCCCCCCC[N+](C)(C)Cc1ccccc1 | 63.1 µM (active) and 55.5 µM (active) |
| C=CCc1ccc(O)c(OC)c1 | inactive |
| NC(CO)(CO)CO | inactive |
| CS(=O)(=O)OCCCCOS(C)(=O)=O | inactive |
| O=S1(=O)OC(c2ccc(O)cc2)(c2ccc(O)cc2)c2ccccc21 | 61.1 µM (active) and inactive |
| CC(C)C(=O)Nc1ccc([N+](=O)[O-])c(C(F)(F)F)c1 | 56 µM (active) and 48.6 µM (active) and 29.8 µM (active) |

System: not listed separately
Test: qHTS assay to identify small molecule phospholipidosis (PLD) inducers (AID 1259344; active means well fitted curve in the direction sought with a large enough effect; an effect the other way counts as inactive or inconclusive)
Conditions: HepG2 phospholipidosis, LipidTOX Red imaging, 24 h; series mostly up to 38.3 µM
In short: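 HepG2 cells, 900/well, treated with compound plus LipidTOX Red for 24 h at 37 C; amiodarone positive and DMSO negative controls. Fixed with paraformaldehyde/Hoechst, then high-content imaging scored LipidTOX pit count and integrated intensity per well and per cell.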

| Compound | Potency | PLD induction |
| --- | --- | --- |
| COc1ccc(C(Cl)=C(c2ccc(OC)cc2)c2ccc(OC)cc2)cc1 | inactive | – |
| NS(=O)(=O)c1cc2c(cc1Cl)NCNS2(=O)=O | inactive | – |
| COc1ccc2c(c1)c(CC(=O)O)c(C)n2C(=O)c1ccc(Cl)cc1 | – | 14.5% [at 7.66 µM] (inactive) |
| O=c1[nH]cnc2c1ncn2[C@H]1CC[C@@H](CO)O1 | inactive | – |
| Cc1ncc([N+](=O)[O-])n1CCO | inactive | – |
| CCc1nc(N)nc(N)c1-c1ccc(Cl)cc1 | inactive | – |
| CN(C)C(=O)Nc1ccc(Cl)c(Cl)c1 | inactive | – |
| CCCCOC(=O)c1ccc(O)cc1 | inactive | – |
| CC12CCC(CC1)C(C)(C)O2 | inactive | – |
| CCOc1ccc(NC(C)=O)cc1 | inactive | – |
| CCCCC1(COC(=O)CCC(=O)O)C(=O)N(c2ccccc2)N(c2ccccc2)C1=O | inactive | – |
| CCCc1cc(=O)[nH]c(=S)[nH]1 | inactive | – |
| CCOC(N)=O | inactive | – |
| CCN(CC)C(=O)c1cccc(C)c1 | inactive | – |
| CCCCCCCC(=O)OCC(COC(=O)CCCCCCC)OC(=O)CCCCCCC | inactive | – |
| O=C1OC2(c3ccccc31)c1cc(Br)c(O)c(Br)c1Oc1c2cc(Br)c(O)c1Br | inactive | – |
| NC(=O)c1cccnc1 | inactive | – |
| CN1[C@@H]2CC(OC(=O)[C@H](CO)c3ccccc3)C[C@H]1[C@@H]1O[C@@H]12 (stereo partly drawn) | inactive | – |
| CN(C)CCOC(c1ccccc1)c1ccccc1 | inactive | – |
| CC(=O)CCC(=O)O | inactive | – |
| Cc1c(C(=O)O)c(O)cc2c1C(=O)c1c(O)c([C@@H]3O[C@H](CO)[C@@H](O)[C@H](O)[C@H]3O)c(O)c(O)c1C2=O | inactive | – |
| CN1CCc2cccc3c2[C@H]1Cc1ccc(O)c(O)c1-3 | inactive | – |
| CCCCCCCCCCCCCCCC[N+](C)(C)Cc1ccccc1 | inactive | – |
| C=CCc1ccc(O)c(OC)c1 | inactive | – |
| NC(CO)(CO)CO | inactive | – |
| CS(=O)(=O)OCCCCOS(C)(=O)=O | inactive | – |
| O=S1(=O)OC(c2ccc(O)cc2)(c2ccc(O)cc2)c2ccccc21 | inactive | – |
| CC(C)C(=O)Nc1ccc([N+](=O)[O-])c(C(F)(F)F)c1 | inactive | – |
| CCCCCCc1ccc(O)cc1O | inactive | – |
